Only some compounds are listed: those with a hit (about 3.1% of all), similar ones and a draw of the others.
esBAF inh – SWI/SNF esBAF complex inhibition | AID 602393 | mouse ES cells, Bmi1-luciferase knock-in reporter, 24 h; 100% = twice the neutral-well signal | reporter increase, % at 12.5 µM | 350,000 compounds, 2% hits; in the data active = activation above about 40%; inconclusive = no clear call, values can overlap the other calls;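 note: 0% = median of the plate's neutral control wells and 100% = double that signal; a rise in the Bmi1 reporter signal indicates esBAF inhibition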
MITF TRPM1 HTS – MITF TRPM1 promoter activation in melanoma cells. SK-MEL-5 TRPM1-promoter luciferase, 24 h; % of positive control, neutral wells = 0. activation, % at 12.5 µM. 300,000 compounds, 0.75% hits. AID 588334;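 active = mean activation of at least 80% with every replicate also reaching 80%; inconclusive = mean reaches 80% but some replicate falls short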;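 note: 0% = neutral control wells and 100% = parthenolide positive control wells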
C2C12 statin – suppressors of simvastatin-induced myotoxicity in C2C12 myotubes. ATP luminescence, 48 h; scaled: DMSO 0, geranylgeraniol control 100. rescue of ATP level, % at 7.49 µM. 330,000 compounds, 0.78% hits. AID 602340;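 active = mean ATP rescue above about 67%, or every replicate alone reaching that limit, limit read from the data, passing the limit was not always enough; inconclusive = no clear call, values can overlap the other calls; inactive = mean under the limit and some replicate under it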;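 note: myotubes were challenged with 10 µM simvastatin during compound exposure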
Wnt act – Wnt/beta-catenin pathway activation; AID 743398; activation, % at 9.35 µM; 300,000 compounds, 1.2% hits; Wnt/beta-catenin reporter cell assay, activator, plate reader; in the data active = activation above about 30%, passing the limit was not always enough; inconclusive = no clear call, values can overlap the other calls;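 note: 0% = neutral control wells and 100% = positive control wells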
Rtt109 HAT inh – blocks Candida albicans Rtt109/Vps75 acetyltransferase activity. purified Rtt109/Vps75, ThioGlo CoA-SH fluorescence, 4 h. inhibition, % at 34.9 µM. 330,000 compounds, 0.16% hits. AID 540336;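 active = inhibition of at least 50% in every replicate; inconclusive = best replicate reaches 50% inhibition but some replicates fall short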
Target sequence (Q5AAJ8 whole entry, looked up): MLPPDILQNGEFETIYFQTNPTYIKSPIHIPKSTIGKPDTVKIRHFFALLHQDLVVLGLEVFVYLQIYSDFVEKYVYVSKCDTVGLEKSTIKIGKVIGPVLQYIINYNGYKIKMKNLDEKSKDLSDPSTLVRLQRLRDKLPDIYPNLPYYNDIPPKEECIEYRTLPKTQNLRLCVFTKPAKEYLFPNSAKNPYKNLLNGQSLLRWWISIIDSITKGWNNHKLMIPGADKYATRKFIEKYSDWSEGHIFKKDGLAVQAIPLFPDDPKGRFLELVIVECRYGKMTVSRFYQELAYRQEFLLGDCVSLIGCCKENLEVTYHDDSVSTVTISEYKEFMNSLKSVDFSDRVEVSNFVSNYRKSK
An asterisk follows results filed as active; ? = inconclusive; . = no result given.

SMILES	esBAF inh	MITF TRPM1 HTS	C2C12 statin	Wnt act	Rtt109 HAT inh
O=C(c1cccnc1)N1CC[C@@H]2[C@H]1c1cc(-c3cccc(F)c3)ccc1N[C@@H]2CO	3.3	.	-12.0	.	.
CCc1c(C)nc2ncnn2c1Nc1ccc(C(C)=O)cc1	47.7*	33.2	-8.4	26.3	9.0
Cc1cccc(C)c1OCCn1nnc2ccccc21	0.2	3.8	8.1	-0.1	4.0
O=C(Nc1nc2ccccc2s1)c1c(F)cccc1Cl	51.9*	43.4	5.0	6.5	-2.4
COc1n[nH]c(C(=O)Nc2nc3ccccc3s2)c1[N+](=O)[O-]	.	-11.9	.	53.2*	.
Cn1nccc1C(=O)N/N=C/c1ccccc1[N+](=O)[O-]	39.7	50.1	3.9	41.4*	-1.9
CN1CCN(c2ccc(NC(=O)CSc3ccccc3)cc2F)CC1	-3.0	.	.	38.2*	11.7
c1ccc(-c2cc(-c3nnc4n3N=C(c3ccc5ccccc5c3)CS4)[nH]n2)cc1	6.4	20.1	80.3*	.	5.9
Cc1nc(N2CCC3(CC2)OCCO3)c2nnn(Cc3ccccc3F)c2n1	8.4	7.9	129.6*	1.9	1.0
C=CCSc1cc(C)nc2c(-c3ccccc3)cnn12	.	11.9	.	32.5*	4.7
Cc1ccc(CNC(=O)C2CC(c3cccc([N+](=O)[O-])c3)=NO2)o1 (stereo not given)	45.3*	55.9	7.2	25.8	-5.7
CNC[C@@H]1Oc2cc(C#Cc3ccccn3)ccc2S(=O)(=O)N([C@H](C)CO)C[C@H]1C	-0.9	.	16.7	.	.
C[C@@H]1CN([C@H](C)CO)C(=O)c2cc(NC(=O)Cc3ccccc3)ccc2O[C@@H](C)CCCCO[C@@H]1CN(C)S(=O)(=O)c1ccc(F)cc1	6.0	.	55.5	.	.
N/C(=N\C(=S)Nc1ccccc1)c1ccccc1	82.3*	?	-23.7	41.7*	-0.5
CC(=O)Nc1nc(-c2ccccc2)c(-c2ccccc2)o1	.	-17.4	.	-4.4	58.8*
O=C1NC(c2ccccc2Cl)=N/C1=C/c1ccco1	.	66.6	.	52.7*	4.1
C(#CC1CCCC1)c1ccc2c(c1)COc1c3ccccc3nn1-2	60.0*	119.2*	4.0	42.3*	-5.4
CN(C)S(=O)(=O)c1cc(NC(=O)C2=COCCO2)ccc1Cl	8.0	-0.4	35.0	0.3	-2.0
CN(C)C(=O)C[C@H]1CC[C@H]2[C@H](COc3ccc(NC(=O)NCc4ccccc4)cc3C(=O)N2C)O1	4.9	.	-5.9	.	.
Oc1ccc(/C=N/Nc2ncc(Cl)cc2Cl)cc1	44.3*	87.9*	2.6	19.8	-0.3
O=C(NCCOc1ccc(Cl)cc1)c1ccc2c(c1)OCCO2	39.3	97.6*	1.1	19.8	-15.2
Cc1ccc(C(=O)NCCCNC(=O)COc2ccc(C)c(C)c2)cn1	-5.9	-7.9	-1.6	-2.2	55.2*
O=C(C[C@@H]1CC[C@@H](NC(=O)c2cccc(F)c2)[C@@H](CO)O1)NCc1ccc(Oc2ccccc2)cc1	-16.8	.	-7.8	.	.
CN1[C@@H]2Cn3c(ccc(-c4cccnc4)c3=O)[C@H]1[C@@H](C(=O)N1CCC(Cc3ccccc3)CC1)[C@@H]2CO	-0.9	.	-21.6	.	.
CC(C)(C)OC(=O)COc1ccc(/C=N/NC(=O)CN2CCCCC2)cc1	51.5*	34.6	0.7	6.0	0.5
SMILES	esBAF inh	MITF TRPM1 HTS	C2C12 statin	Wnt act	Rtt109 HAT inh
COc1ccccc1NC(=O)c1sc2nc(C)cc(C)c2c1N	3.2	0.2	-0.6	-2.1	-2.0
O=C1CCC[C@@H]2Cc3nc4cc5c(cc4cc3[C@@H]3CCN1[C@H]23)OCO5	36.8	17.8	79.7*	18.9	4.2
Cc1ccc(/C=C/c2nnc(-c3ccccc3)o2)cc1	6.6	56.6	2.1	.	40.0
COc1ccc(NC(=O)c2cc(C3CCCCN3S(=O)(=O)Cc3ccccc3)on2)cn1 (stereo not given)	50.6*	.	-5.4	-2.0	.
COc1ccc(C(=O)/C=C/Nc2cccc(C)n2)cc1OC	46.7*	93.4*	-4.3	.	-27.8
Cc1ccc(C(c2nnnn2C(C)(C)C)N2CCC(C)CC2)cc1 (stereo not given)	3.8	.	-7.6	-2.3	6.1
N#C[C@@H]1[C@@H](c2ccc(-c3cccc(F)c3)cc2)[C@H](CO)N1C(=O)NC1CCCC1	4.0	.	108.2*	.	.
O=C(Nc1ccncc1)c1cc(F)cc(F)c1	-14.6	3.2	71.8*	.	-3.6
Cc1ccc(CNCc2ccccc2Cl)cc1	7.9	9.7	-3.0	.	26.1
O=C(CCc1nnc(C2CCCCC2)o1)N1CCN(C2CCCCC2)CC1	.	2.4	.	0.5	4.3
O=C(CSc1ncc(-c2ccccc2)[nH]1)Nc1ccccc1F	?	88.2*	-12.2	18.7	-9.8
COc1cc(CNc2nc3ccccc3s2)cc(OC)c1OC	7.7	.	5.6	1.3	11.2
Cn1c(NCc2ccc3occc3c2)nc2cc(-c3cccc(C(F)(F)F)c3)sc2c1=O	0.3	.	-1.2	-4.0	.
O=C(CSc1nc(-c2ccccc2)ns1)N1CCOCC1	.	51.1	.	12.1	2.6
COc1ccc(N=Cc2sc3ccccc3c2Cl)cc1	26.0	6.0	-2.3	.	-1.1
O=C(N/N=C/c1ccncc1)c1sc2ccccc2c1Cl	10.7	15.6	-20.6	2.0	-12.4
CNC(=O)C[C@@H]1CC[C@H]2[C@H](COc3ccc(NC(=O)Cc4cccs4)cc3C(=O)N2C)O1	-6.4	.	-4.8	.	.
COc1ccccc1-c1ccc2c(c1)[C@@H]1[C@@H](CCN1C(=O)c1ccc3c(c1)OCO3)[C@H](CO)N2	7.2	.	5.8	.	.
Cc1cccc(OCCSCc2nc3ccccc3[nH]2)c1	-1.2	-5.3	80.6*	-2.5	-6.8
O=C(O)C1C2CCCCC2=C2CCCCC2C1C(=O)O (stereo not given)	-2.5	7.7	9.1	90.4*	-3.9
COc1ccc(-c2cc(C(=O)NC3CCCC3)no2)cc1OC	.	46.5	.	.	-7.3
CO[C@@H]1CN(C)C(=O)c2cc(NC(=O)Nc3c(C)noc3C)ccc2OC[C@H](C)N(C)C[C@@H]1C	-2.4	.	0.9	.	.
CCC(=O)N1C[C@H](C)[C@@H](OC)CN(C)C(=O)c2cc(NC(=O)c3cc(C)on3)ccc2OC[C@@H]1C	0.6	.	-2.9	.	.
CCC(=O)C1CCCN(C(=O)CCc2nnc(-c3ccc4c(c3)OCO4)o2)C1 (stereo not given)	33.2	21.0	9.1	1.0	9.0
C[C@H](CO)N1C[C@H](C)[C@H](CN(C)C(=O)Nc2ccc(F)cc2)Oc2c(NC(=O)c3ccncc3)cccc2C1=O	1.1	.	4.9	.	.
COc1cccc(OCc2cc(C(=O)N3CCCC3c3ccccn3)no2)c1 (stereo not given)	60.2*	79.9	3.9	28.3	0.4
C[C@H]1CN([C@@H](C)CO)C(=O)c2cc(/C=C/c3ccccc3)cnc2O[C@@H]1CN(C)C(=O)C1CC1	.	.	-107.5	.	.
CCCCN1C(=O)C(=O)N(CC(=O)N2CCN(c3ccccc3)CC2)C1=O	.	2.2	.	1.7	-6.5
